Reference: PubChem BioAssay (Tox21)
Inconclusive results are not listed. Where a call stands in place of a potency, no number is given. Calls of active or inactive are those of the source. Unless noted, the call rests on the fitted dose curve; in most records, active means well fitted curve in the direction sought with a large enough effect in the repeat runs; inconclusive means weak or mixed curves; inactive means no such curve, though single readings can be large; an effect the other way counts as inactive or inconclusive.

molecular target: Estrogen receptor (Homo sapiens) (UniProt P03372); experiment: qHTS assay to identify small molecule agonists of the estrogen receptor alpha (ER-alpha) signaling pathway using the BG1 cell line (AID 743079); details: BG1Luc4E2 cells, ERE-luciferase agonist, 22 h; activation: at 70.3 µM (top of the series); further: nearly all actives have a fitted effect of over 20% in size; further: potency means the concentration at half of the fitted maximal effect
Sequence (P03372 whole entry, looked up): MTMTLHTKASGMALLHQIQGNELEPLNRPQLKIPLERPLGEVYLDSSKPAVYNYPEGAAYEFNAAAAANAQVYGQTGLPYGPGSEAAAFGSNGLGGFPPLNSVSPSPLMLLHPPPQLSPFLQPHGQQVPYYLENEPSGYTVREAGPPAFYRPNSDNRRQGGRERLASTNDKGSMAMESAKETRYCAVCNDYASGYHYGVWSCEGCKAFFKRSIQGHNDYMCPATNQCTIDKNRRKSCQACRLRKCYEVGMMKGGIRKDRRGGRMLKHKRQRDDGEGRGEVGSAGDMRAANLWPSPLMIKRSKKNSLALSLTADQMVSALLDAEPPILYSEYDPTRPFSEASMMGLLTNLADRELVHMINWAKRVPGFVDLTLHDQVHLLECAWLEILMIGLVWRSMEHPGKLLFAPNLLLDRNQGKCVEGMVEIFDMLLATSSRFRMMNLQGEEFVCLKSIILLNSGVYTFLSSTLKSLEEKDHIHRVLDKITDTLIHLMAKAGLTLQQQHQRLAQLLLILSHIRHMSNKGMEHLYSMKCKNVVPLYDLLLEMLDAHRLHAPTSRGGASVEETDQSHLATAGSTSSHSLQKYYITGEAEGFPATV

| Compound | Potency |
| --- | --- |
| O=C(O)C[C@H](NC(=O)OCc1ccccc1)C(=O)O | inactive |
| c1ccc2sc(SN(C3CCCCC3)C3CCCCC3)nc2c1 | inactive |
| CCC(C)COC(=O)CC(C)C (configuration not stated) | inactive |
| CCC(=O)OC | inactive |
| Cc1ccc(Cl)c(Nc2ccccc2C(=O)O)c1Cl | inactive |
| O=C1c2ccccc2C(=O)C1(O)O | inactive |
| FC(F)(F)c1ccccc1Cl | inactive |
| Oc1ccc(Cl)c2cccnc12 | inactive |
| N#CCCN(CCO)CCO | inactive |
| O=C1c2ccccc2C(=O)C1c1ccc(Br)cc1 | inactive |
| COC(=O)CS | inactive |
| Cc1ccccc1S | inactive |
| CCCCCC#CC(=O)OC | inactive |
| CC(C)=CC(=O)C=C(C)C | inactive |
| C/C=C\C/C=C/CCCCCCCCOC(C)=O | inactive |
| O=C1Cc2ccccc2N1c1c(Cl)cccc1Cl | 10.9 µM (active) |
| Oc1c(I)cc(I)c2cccnc12 | inactive |
| CCOC(=O)c1ccc(I)cc1 | inactive |
| O=C(CCc1ccc(O)cc1)c1c(O)cc(O)cc1O | 4.96 µM (active) |
| COc1ccccc1Oc1c(NS(=O)(=O)c2ccc(C(C)(C)C)cc2)nc(-c2ncccn2)nc1OCCO | inactive |
| CCCC(C(=O)OCCN(CC)CC)(c1ccccc1)c1ccccc1 | inactive |
| Oc1cccc(Nc2ccccc2)c1 | 25.4 µM (active) |

system: not listed separately; experiment: qHTS assay to identify small molecule antagonists of the estrogen receptor alpha (ER-alpha) signaling pathway using the BG1 cell line (AID 743080; calls by dose curve;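 further: BG1 cells stimulated with 17beta-estradiol alongside compound; nearly all actives have a fitted effect of over 25% in size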; further: potency means the concentration at half of the fitted maximal effect); details: BG1Luc4E2 ERE-luciferase antagonist mode, luminescence; series mostly up to 70.3 µM
Outline: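 BG1-Luc-4E2 cells (endogenous full-length ER-alpha, 4xERE luciferase) hormone-starved 5 days in charcoal-stripped FBS, plated 4,000/well for 24 h, then compound plus 17beta-estradiol for 21.5 h at 37 C; ONE-Glo luminescence read.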

| Compound | Potency |
| --- | --- |
| O=C(O)C[C@H](NC(=O)OCc1ccccc1)C(=O)O | inactive |
| CCCCCCCC/C=C\CCCCCCCCCCCC(=O)O | inactive |
| c1ccc2sc(SN(C3CCCCC3)C3CCCCC3)nc2c1 | inactive |
| CCC(C)COC(=O)CC(C)C (configuration not stated) | inactive |
| CCC(=O)OC | inactive |
| Cc1ccc(Cl)c(Nc2ccccc2C(=O)O)c1Cl | inactive |
| O=C1c2ccccc2C(=O)C1(O)O | inactive |
| FC(F)(F)c1ccccc1Cl | inactive |
| Oc1ccc(Cl)c2cccnc12 | inactive |
| N#CCCN(CCO)CCO | inactive |
| CCOc1ccc(Cc2nccc3cc(OCC)c(OCC)cc23)cc1OCC | 11.4 µM (active) |
| C=C(C)[C@@H]1CCC2=CCC[C@@H](C)[C@]2(C)C1 | inactive |
| O=C1c2ccccc2C(=O)C1c1ccc(Br)cc1 | inactive |
| COC(=O)CS | inactive |
| Cc1ccccc1S | inactive |
| CCCCCC#CC(=O)OC | inactive |
| CC(C)=CC(=O)C=C(C)C | inactive |
| C/C=C\C/C=C/CCCCCCCCOC(C)=O | inactive |
| O=C1Cc2ccccc2N1c1c(Cl)cccc1Cl | 68.6 µM (active) |
| CC(=O)[C@H]1[C@H](C#N)C[C@H]2[C@@H]3CC=C4C[C@@H](O)CC[C@]4(C)[C@H]3CC[C@@]21C | inactive |
| CCOC(=O)c1ccc(I)cc1 | inactive |
| O=C(CCc1ccc(O)cc1)c1c(O)cc(O)cc1O | inactive |
| COc1ccccc1Oc1c(NS(=O)(=O)c2ccc(C(C)(C)C)cc2)nc(-c2ncccn2)nc1OCCO | inactive |
| CCCC(C(=O)OCCN(CC)CC)(c1ccccc1)c1ccccc1 | inactive |

system: not listed separately; experiment: qHTS assay to identify small molecule antagonists of the estrogen receptor alpha (ER-alpha) signaling pathway using the BG1 cell line - cell viability counter screen (AID 743081); details: BG1Luc4E2 viability, CellTiter-Fluor, 22 h; series mostly up to 70.3 µM;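 further: compound given together with 17beta-estradiol as the ER stimulus; nearly all actives have a fitted effect of over 45% in size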

| Compound | Potency |
| --- | --- |
| O=C(O)C[C@H](NC(=O)OCc1ccccc1)C(=O)O | inactive |
| CCCCCCCC/C=C\CCCCCCCCCCCC(=O)O | inactive |
| c1ccc2sc(SN(C3CCCCC3)C3CCCCC3)nc2c1 | inactive |
| O=C1CCCCCCCCCCOCCCCO1 | inactive |
| CCCCCC[C@@H](O)C/C=C\CCCCCCCC(=O)O | inactive |
| CCC(C)COC(=O)CC(C)C (configuration not stated) | inactive |
| CCC(=O)OC | inactive |
| Cc1ccc(Cl)c(Nc2ccccc2C(=O)O)c1Cl | inactive |
| O=C1c2ccccc2C(=O)C1(O)O | inactive |
| FC(F)(F)c1ccccc1Cl | inactive |
| Oc1ccc(Cl)c2cccnc12 | inactive |
| N#CCCN(CCO)CCO | inactive |
| COc1ccccc1N1CCN(CC(O)COc2cccc3ccccc23)CC1 (configuration not stated) | inactive |
| Cc1cccc(O)c1N | inactive |
| C=C(C)[C@@H]1CCC2=CCC[C@@H](C)[C@]2(C)C1 | inactive |
| O=C1c2ccccc2C(=O)C1c1ccc(Br)cc1 | inactive |

| Compound | Potency |
| --- | --- |
| O=C(O)c1ccc(OCCCOc2ccc(C(=O)O)cc2)cc1 | inactive |
| COC(=O)CS | inactive |
| Cc1ccccc1S | inactive |
| CCCCCC#CC(=O)OC | inactive |
| CC(C)=CC(=O)C=C(C)C | inactive |
| C/C=C\C/C=C/CCCCCCCCOC(C)=O | inactive |
| CCCCCCCCC(CCCCCC)C(=O)O (configuration not stated) | inactive |
| O=C1Cc2ccccc2N1c1c(Cl)cccc1Cl | inactive |
| CC(C)C(O)(c1ccc(OC(F)(F)F)cc1)c1cncnc1 (configuration not stated) | inactive |
| CC(=O)[C@H]1[C@H](C#N)C[C@H]2[C@@H]3CC=C4C[C@@H](O)CC[C@]4(C)[C@H]3CC[C@@]21C | inactive |
| Oc1c(I)cc(I)c2cccnc12 | inactive |
| CCOC(=O)c1ccc(I)cc1 | inactive |
| O=C(CCc1ccc(O)cc1)c1c(O)cc(O)cc1O | inactive |
| COc1ccccc1Oc1c(NS(=O)(=O)c2ccc(C(C)(C)C)cc2)nc(-c2ncccn2)nc1OCCO | inactive |
| CCCCCCCCOc1ccc(C(=O)O)cc1 | inactive |

molecular target: Aromatase (Homo sapiens) (UniProt P11511); experiment: qHTS assay to identify aromatase inhibitors (AID 743083); details: MCF-7 aro ERE, testosterone-driven ERE luciferase, 24 h; series mostly up to 70.3 µM; further: nearly all actives have a fitted effect of over 55% in size; further: potency means the concentration at half of the fitted maximal effect
Sequence (P11511 whole entry, looked up): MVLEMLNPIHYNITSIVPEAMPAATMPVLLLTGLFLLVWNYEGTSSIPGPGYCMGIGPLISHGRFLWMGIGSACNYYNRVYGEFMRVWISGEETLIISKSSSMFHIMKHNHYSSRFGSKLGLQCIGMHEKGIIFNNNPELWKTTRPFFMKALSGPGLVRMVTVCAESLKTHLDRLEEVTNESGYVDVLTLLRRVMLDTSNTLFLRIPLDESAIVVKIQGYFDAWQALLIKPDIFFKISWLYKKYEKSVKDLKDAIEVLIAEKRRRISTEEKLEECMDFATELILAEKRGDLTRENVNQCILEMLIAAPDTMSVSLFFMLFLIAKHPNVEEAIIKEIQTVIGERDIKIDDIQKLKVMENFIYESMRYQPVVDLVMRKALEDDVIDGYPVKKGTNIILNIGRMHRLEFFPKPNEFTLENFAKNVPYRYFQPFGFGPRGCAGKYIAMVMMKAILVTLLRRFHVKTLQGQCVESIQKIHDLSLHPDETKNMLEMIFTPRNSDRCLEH

| Compound | Potency |
| --- | --- |
| O=C(O)C[C@H](NC(=O)OCc1ccccc1)C(=O)O | inactive |
| CCCCCCCC/C=C\CCCCCCCCCCCC(=O)O | inactive |
| c1ccc2sc(SN(C3CCCCC3)C3CCCCC3)nc2c1 | inactive |
| Nc1nnc(-c2ccc([N+](=O)[O-])o2)o1 | 48.6 µM (active) |
| CCCCCC[C@@H](O)C/C=C\CCCCCCCC(=O)O | inactive |
| CCC(C)COC(=O)CC(C)C (configuration not stated) | inactive |
| CCC(=O)OC | inactive |
| Cc1ccc(Cl)c(Nc2ccccc2C(=O)O)c1Cl | inactive |
| FC(F)(F)c1ccccc1Cl | inactive |
| Oc1ccc(Cl)c2cccnc12 | 3.35 µM (active) |
| N#CCCN(CCO)CCO | inactive |
| COc1ccccc1N1CCN(CC(O)COc2cccc3ccccc23)CC1 (configuration not stated) | inactive |
| CCOc1ccc(Cc2nccc3cc(OCC)c(OCC)cc23)cc1OCC | inactive |
| Cc1cccc(O)c1N | inactive |
| O=C1c2ccccc2C(=O)C1c1ccc(Br)cc1 | inactive |
| O=C1c2ccccc2C(=O)c2c(O)c(O)cc(O)c21 | inactive |
| O=C(O)c1ccc(OCCCOc2ccc(C(=O)O)cc2)cc1 | inactive |
| COC(=O)CS | inactive |
| Cc1ccccc1S | inactive |
| CCCCCC#CC(=O)OC | inactive |
| CC(C)=CC(=O)C=C(C)C | inactive |
| C/C=C\C/C=C/CCCCCCCCOC(C)=O | inactive |
| O=C1Cc2ccccc2N1c1c(Cl)cccc1Cl | inactive |
| CC(C)C(O)(c1ccc(OC(F)(F)F)cc1)c1cncnc1 (configuration not stated) | inactive |
| O=[N+]([O-])c1ccc(Nc2ccc(Nc3ccccc3)c(S(=O)(=O)O)c2)c([N+](=O)[O-])c1 | inactive |
| CC(=O)[C@H]1[C@H](C#N)C[C@H]2[C@@H]3CC=C4C[C@@H](O)CC[C@]4(C)[C@H]3CC[C@@]21C | inactive |
| Oc1c(I)cc(I)c2cccnc12 | inactive |
| CCOC(=O)c1ccc(I)cc1 | inactive |
| COc1ccccc1Oc1c(NS(=O)(=O)c2ccc(C(C)(C)C)cc2)nc(-c2ncccn2)nc1OCCO | inactive |
| Oc1cccc(Nc2ccccc2)c1 | inactive |
